Data published in PubChem BioAssay AID602399 (Sanford-Burnham Center for Chemical Genomics, 2012).
In all, about 360,000 compounds went through this assay and about 2,800 (0.78%) were called active. Many of the other results were omitted from the sample, so actives are more common in it than they were. Values without a mark were called inactive. Cut-off read from the data, not from the text of the source: active = inhibition above about 26%; inactive = the rest.

Tested on: Nicotinate-nucleotide adenylyltransferase NadD (Staphylococcus aureus N315)
Test: S. aureus NadD enzyme activity blockers – biochemical, colorimetric, uHTS, primary screen (AID 602399)
Details: purified NadD enzyme, colorimetric absorbance read-out; at 20 µM; hits give high values

Row | Structure (SMILES) | inhibition
1 | COc1ccc(CCNC(=O)/C(C#N)=C2\N=C(NC(=O)c3cccs3)c3ccccc32)cc1 | 2.29%
2 | CCC(C)OC(=O)C(C)Oc1ccc(-c2ccccc2)cc1 (centres undefined) | 2.06%
3 | Cc1ccn2c(-c3csc(Nc4ccc(C(=O)O)cc4)n3)c(C)nc2c1 | -7.16%
4 | COC(=O)c1ccc(S(=O)(=O)N(CCO)Cc2ccccc2)n1C | -0.726%
5 | CCCCC(=O)Nc1c2c(nn1-c1ccc([N+](=O)[O-])cc1)CS(=O)(=O)C2 | -6.61%
6 | CCOc1cc(/C=N/NC(=O)c2c(C)nc3ccc(Cl)cn23)ccc1O | -0.152%
7 | COc1cccc(-n2c(=S)sc3c(=O)n(-c4ccccc4C)c(SCC(=O)O)nc32)c1 | -0.498%
8 | Cc1cc(=O)[nH]c(SCc2ccc(Cl)cc2)n1 | -4.15%
9 | Cc1ccc(C(=O)N/C(=C/c2ccco2)C(=O)NCCc2c[nH]c3ccccc23)cc1C | 2.77%
10 | Cc1ccc(CC2CC(=O)N(c3nc(C)cc(C)n3)C2=O)cc1 (centres undefined) | -0.638%
11 | CC1CC(C)CN(C(=O)CCNC(=O)Cn2cnc3ccccc3c2=O)C1 (centres undefined) | -4.11%
12 | O=C(NCc1ccncc1)c1ccc(NS(=O)(=O)c2cccc([N+](=O)[O-])c2)cc1 | -1.63%
13 | CC(C)(C)C(=O)Nc1ccc(C(=O)N/N=C/c2ccccc2OC(=O)c2ccc(Cl)cc2Cl)cc1 | 38.5% (active)
14 | COc1cccc(C(=O)NC(=O)Nc2nc(C)cc(C(F)(F)F)n2)c1 | 1.69%
15 | CCCCCCCC1(C)NC(=O)N(CC(=O)Nc2cc(C)on2)C1=O (centres undefined) | -7.34%
16 | COc1cc(-c2nnn(CC(=O)NCc3ccccc3)n2)cc(OC)c1OC | 1.36%
17 | CCOc1ccc(/C(O)=C2\C(=O)C(=O)N(c3ccc(OC)cc3)C2c2ccccc2[N+](=O)[O-])cc1 (centres undefined) | -0.376%
18 | COc1ccc(C2=NN(C(=O)CSc3nc(=O)n4ccc(C)cc4n3)C(c3ccc(C)cc3)C2)cc1 (centres undefined) | 36.1% (active)
19 | Cc1noc(C)c1COC(=O)c1cc2ccccc2cc1O | -3.66%
20 | CCOC(=O)C1=C(C)c2ccccc2OC1C(=O)OCC (centres undefined) | -1.62%
21 | Cc1ccccc1NC(=O)c1ccc(COc2ccc3c(C)cc(=O)oc3c2)cc1 | 1.94%

Row | Structure (SMILES) | inhibition
22 | NS(=O)(=O)c1ccc(NC(=O)COC(=O)CCc2c[nH]c3ccccc23)cc1 | -1.06%
23 | COc1cc(/C=C2\SC(=S)N(Nc3ncc(C(F)(F)F)cc3Cl)C2=O)cc(OC)c1OC | 31.2% (active)
24 | Cc1nn(C)c(C)c1Sc1ccccc1N | -4.87%
25 | COc1ccc(Cc2nnc(SCC(=O)N(c3ccccc3)C(C)C)n(N)c2=O)cc1 | -0.371%
26 | Cc1cc2nc(-c3ccco3)c(Cc3cccc(F)c3)n2c(C)c1Br | 50.5% (active)
27 | O=C1CC2(CC(c3ccc(Cl)cc3)=NO2)C(=O)N1c1ccccc1 (centres undefined) | -6.96%
28 | CC(C)C[C@H]1CNC(=O)C(=O)N1C[C@H]1CCCN1C[C@H](Cc1ccc(O)cc1)N1C[C@H](CC(C)C)N(CC2CCCCCC2)C(=O)C1=O | 23.7%
29 | Cc1ccc(Cc2nnc(SCC(=O)Nc3ccccc3C)[nH]c2=O)cc1 | 2.18%
30 | COC(=O)[C@]12CCCCC=C1N(Cc1ccc(Cl)cc1Cl)C(=O)[C@H](CC(=O)NCc1cccc3ccccc13)C2 | 16.3%
31 | O=C(CNC(=O)c1ccc2ccccc2c1)Nc1ncccc1O | 6.33%
32 | CCOc1ccc(NS(=O)(=O)c2ccc(C(=O)NCC3CCCO3)cc2)cc1 (centres undefined) | -1.46%
33 | CC(=O)Nc1ccc(S(=O)(=O)N2CCC(C(=O)NC3CC3)CC2)cc1 | 3.08%
34 | CCC/C=C(\CCC)C(NC(=O)Cc1ccccc1)c1ccc(C(=O)OC)cc1 (centres undefined) | 10.4%
35 | CCOC(=O)N1CCC(N2Cc3cccc(C(=O)Nc4c(C)cccc4CC)c3C2=O)CC1 | 8.26%
36 | O=C1c2cccc(OCC(=O)N3N=C(c4cccs4)CC3c3ccc(F)cc3)c2CCN1Cc1ccccc1 (centres undefined) | 26.5%
37 | CC(C)C(c1nnnn1C1CCCC1)N1CCN(c2ccccc2F)CC1 (centres undefined) | -3.03%
38 | COc1ccccc1N1CCN(c2nc(C)cc(=O)[nH]2)CC1 | 0.434%
39 | Cc1ccc(C(=O)Oc2coc(CSc3nnc(NC(=O)c4cccs4)s3)cc2=O)cc1C | 58.4% (active)
40 | Cc1cc(C(=O)N/N=C/c2ccc(O)c([N+](=O)[O-])c2)c(C)n1-c1ccc(F)cc1 | 33.3% (active)
41 | Nc1nonc1-n1nnc(C(=O)N/N=C/c2cc(Br)ccc2O)c1CSC1=NCCS1 | 37.3% (active)
42 | COc1ccc(-c2nc3cnccn3c2NC(C)(C)CC(C)(C)C)cc1O | -3.5%

Row | Structure (SMILES) | inhibition
43 | COC(=O)c1ccc(COC(=O)c2cnccn2)cc1 | -0.176%
44 | COc1ccc(NS(=O)(=O)c2cc(NC(=O)CC(=O)c3ccc([N+](=O)[O-])cc3)ccc2C)cc1 | 44.2% (active)
45 | CS(=O)(=O)c1sc2nc(-c3ccccc3)cc(-c3ccccc3)c2c1N | 43.8% (active)
46 | O=C(Nc1cccc(-c2nc3ccccc3[nH]2)c1)c1ccc(C(=O)Nc2cccc(-c3nc4ccccc4[nH]3)c2)cc1 | 33.1% (active)
47 | O=S(=O)(NN=C1CCCCCCC1)c1ccc(Br)cc1 | -0.0867%
48 | CCCSc1nc2[nH]ncc2c(=O)[nH]1 | 0.611%
49 | Cc1noc(C)c1S(=O)(=O)N(C)C[C@H]1Oc2ccc(NC(=O)C3CC3)cc2C(=O)N([C@H](C)CO)C[C@@H]1C | 4.79%
50 | CC(=O)Nc1ccc(S(=O)(=O)N2CCN(S(=O)(=O)c3cccs3)CC2)cc1 | 0.0869%
51 | O=C(CNS(=O)(=O)c1ccc(Br)s1)N1CCN(C(=O)c2ccco2)CC1 | -0.302%
52 | CC(=O)N/C(=N/c1nc(C)cc(C)n1)Nc1ccc(F)cc1F | -3.78%
53 | O=C(Nc1nnc(-c2ccc(Cl)cc2)o1)c1ccccc1Br | 9.64%
54 | Cc1cc(O)c(Sc2ccccc2)c(=O)o1 | -2.78%
55 | O=C(COC(=O)c1cccnc1Cl)Nc1ccc(S(=O)(=O)N2CCOCC2)cc1 | -4.21%
56 | CC(C)CC1C(=O)N(Cc2cn(Cc3ccco3)nn2)CCS(=O)(=O)N1Cc1ccc(-c2ccc(Cl)c(Cl)c2)cc1 (centres undefined) | 35% (active)
57 | COc1ccc(-n2c(-c3ccc(Cl)cc3)n[nH]c2=S)c(OC)c1 | 5.69%
58 | Cc1ccc2nc(-c3ccco3)c(Cc3cccc(Cl)c3)n2c1 | 2.81%
59 | COc1ccc(C(=O)c2c(C)c(CCC#N)n3ccccc23)c(OC)c1 | -8.39%
60 | Cc1ccc(C(=O)NNC(=O)c2cc3cc4ccccc4nc3s2)cc1 | 31.4% (active)
61 | CCOc1ccc2[nH]c(=O)c(CN(Cc3nnnn3CCc3ccccc3)CC3CCCO3)cc2c1 (centres undefined) | 0.283%
62 | CN(C)Cc1c(C(=O)N/N=C/c2ccccc2OCc2ccc(F)cc2)nnn1-c1nonc1N | 5.11%
63 | COc1c(F)c(F)c(-c2csc(N)n2)c(F)c1F | -5.11%

Row | Structure (SMILES) | inhibition
64 | COc1ccc(/C=C/C(=O)c2c(O)cc(OC)cc2OC)cc1 | -0.858%
65 | Nc1nc2n(n1)C(c1ccco1)CC(c1ccc(Cl)c(Cl)c1)N2 (centres undefined) | 47.1% (active)
66 | CCn1c(SCC(=O)N/N=C/C=C/c2ccccc2[N+](=O)[O-])nnc1-c1ccccc1 | 5.92%
67 | O=C(COC(=O)CCCNC(=O)c1ccc(Cl)cc1)Nc1cc(Cl)ccc1Cl | -4.1%
68 | Cn1ncc([N+](=O)[O-])c1C(=O)Nc1cc(Cl)ccc1Cl | -3.19%
69 | COC(=O)c1ccc2nc(-c3ccc(C)cc3)c(Cc3ccc(OC)cc3C)n2c1 | 31.6% (active)
70 | Cc1cc2nc(-c3ccc(Cl)cc3)c(Cc3cccc(F)c3)n2c(C)c1Br | 28.5%
71 | Cc1c(S(=O)(=O)NCc2ccccc2)c(=O)n(C)c(=O)n1C | -3.14%
72 | CCCn1c(C)cc(-c2csc(NC(=O)CCc3nc4ccccc4c(=O)[nH]3)n2)c1C | 47.6% (active)
73 | COC(=O)c1ccc(-n2cnc3ccccc32)nc1 | -5.95%
74 | CCC(C)N(C(=O)COC(=O)C1C(C(=O)OC)=C(C)NC(C)=C1C(=O)OC)C1CCS(=O)(=O)C1 (centres undefined) | 1.18%
75 | CC(C)(C)c1cc(P(=O)(c2ccccc2)c2ccccc2)ccc1O | -3.61%
76 | S=c1[nH]nc(-c2cc(-c3ccccc3)n[nH]2)n1/N=C/c1c2ccccc2cc2ccccc12 | 49.4% (active)
77 | CCOc1ccc(NC(=O)CCNC(=O)c2ccc(Br)cc2)cc1 | -10.7%
78 | CCCNC(=O)c1cnc(-c2ccccc2)nc1-c1ccccc1 | -3.59%
79 | Cc1ccc(C(=O)N2CCCC(c3ccccc3)=N2)cc1 | -4.43%
80 | CC(C)NC(=O)NC(=O)COC(=O)c1ccc(NC(=O)CC#N)cc1 | 0.78%
81 | COc1cccc(CNC(C)C(=O)Nc2ccc(S(=O)(=O)N3CCCC3)cc2)c1 (centres undefined) | 0.261%
82 | O=C(N/N=C/c1cccc(OC(=O)c2ccc([N+](=O)[O-])cc2)c1)c1cccnc1 | -12.9%
83 | O=C(/C=C/c1ccco1)NC(=S)N1CCCCC1 | 0.202%
84 | CCCc1c(C(=O)Nc2ccc(F)cc2)cnn1-c1ccccc1 | -0.321%
